Measured values taken from PubChem BioAssay.

Key:
[1] = tested on: Human papillomavirus type 1a protein E7 (residues 44-93); test: HPV1a E7 fragment binders on microarrays, primary screen, biochemical, small-molecule microarray, residues 44-93, 635 nm fluorescence (AID 1108); conditions: small-molecule microarray binding, fluorescence 635 nm; higher = more signal;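 further: E7 fragment applied at 1 µg/mL in TBST for 1 h at 4 C; score combines spot fluorescence with its signal to noise ratio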
[2] = modulators of HCV replicon luciferase signal, primary screen, HCV replication inhibitor project, Huh7 cells, luciferase reporter (AID 1109); conditions: 48 h, higher = more signal;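 further: huh7 hepatoma cells harbouring a luciferase neomycin HCV replicon reporter; luciferase luminescence as measure of HCV replicon replication; test concentration not given here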
[3] = target: Left-right determination factor 2 (Homo sapiens) (UniProt O00292); test: LEFTY2 binders on small-molecule microarrays, primary screen, biochemical, small-molecule microarray, 635 nm fluorescence scan (AID 1110); conditions: LEFTY2 binding, higher = more signal
Left-right determination factor 2 (Homo sapiens), sequence (O00292 whole entry, looked up): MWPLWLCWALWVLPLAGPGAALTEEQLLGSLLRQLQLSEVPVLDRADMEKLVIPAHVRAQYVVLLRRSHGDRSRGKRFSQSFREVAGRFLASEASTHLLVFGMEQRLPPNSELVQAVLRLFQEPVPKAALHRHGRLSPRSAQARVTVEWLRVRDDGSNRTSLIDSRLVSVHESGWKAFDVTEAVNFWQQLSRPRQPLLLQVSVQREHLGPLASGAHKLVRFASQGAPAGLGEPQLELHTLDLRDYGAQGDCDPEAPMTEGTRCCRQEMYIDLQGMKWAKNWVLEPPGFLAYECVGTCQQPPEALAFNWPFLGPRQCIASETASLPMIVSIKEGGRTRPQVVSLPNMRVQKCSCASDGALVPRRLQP

[4] = target: Calmodulin-1 (Homo sapiens) (UniProt P0DP23); test: CALM1 binders on microarrays, EGTA buffer, profiling panel, biochemical, small-molecule microarray, Cy5-labelled CALM1 (AID 1111); conditions: Cy5-CALM1 binding fluorescence, higher = more signal;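 further: labelled calmodulin applied in Tris saline Tween buffer holding calcium plus EGTA and DTT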
[5] = target: Calmodulin-1 (Homo sapiens) (UniProt P0DP23); test: calcium-bound CALM1 binders on microarrays, profiling panel, artefact control for SMM control-protein annotation, biochemical, small-molecule microarray, Cy5-labelled CALM1, plus calcium (AID 1112); conditions: Cy5-CALM1 binding fluorescence, higher = more signal;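 further: score merges spot fluorescence with signal to noise from triplicate slides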
[6] = small-molecule microarray binders of probe aWnt5a, primary screen, biochemical, biotinylated probe, 635/667 nm fluorescence (AID 1113); conditions: higher = more signal;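 further: score merges 667 nm fluorescence intensity with signal-to-noise per printed feature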
[7] = small-molecule microarray binders of probe aShh, primary screen, biochemical, biotinylated probe, 635/667 nm fluorescence (AID 1114); conditions: higher = more signal;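 further: probe is biotin-labelled aShh protein from a stem cell growth factor screen; measures binding of labelled protein to compounds printed on the slide; score merges feature fluorescence at 667 nm with signal-to-noise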
[8] = small-molecule microarray binders of probe aNog, primary screen, biochemical, biotinylated probe, 635/667 nm fluorescence (AID 1115); conditions: higher = more signal;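 further: probe is biotinylated aNog protein used at 0.15 µg/mL for 1 h at 4 C; z-score combines 667 nm fluorescence of each spot with its signal to noise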
[9] = target: Torsin-1A-interacting protein 1 (Homo sapiens) (UniProt Q5JTV8); test: LAP1 binders from COS7 cell lysate, primary screen, small-molecule microarray, 635/667 nm fluorescence (AID 1116); conditions: COS7-hLAP1 lysate binding, 635 nm fluorescence, higher = more signal
Torsin-1A-interacting protein 1 (Homo sapiens), sequence (Q5JTV8 whole entry, looked up): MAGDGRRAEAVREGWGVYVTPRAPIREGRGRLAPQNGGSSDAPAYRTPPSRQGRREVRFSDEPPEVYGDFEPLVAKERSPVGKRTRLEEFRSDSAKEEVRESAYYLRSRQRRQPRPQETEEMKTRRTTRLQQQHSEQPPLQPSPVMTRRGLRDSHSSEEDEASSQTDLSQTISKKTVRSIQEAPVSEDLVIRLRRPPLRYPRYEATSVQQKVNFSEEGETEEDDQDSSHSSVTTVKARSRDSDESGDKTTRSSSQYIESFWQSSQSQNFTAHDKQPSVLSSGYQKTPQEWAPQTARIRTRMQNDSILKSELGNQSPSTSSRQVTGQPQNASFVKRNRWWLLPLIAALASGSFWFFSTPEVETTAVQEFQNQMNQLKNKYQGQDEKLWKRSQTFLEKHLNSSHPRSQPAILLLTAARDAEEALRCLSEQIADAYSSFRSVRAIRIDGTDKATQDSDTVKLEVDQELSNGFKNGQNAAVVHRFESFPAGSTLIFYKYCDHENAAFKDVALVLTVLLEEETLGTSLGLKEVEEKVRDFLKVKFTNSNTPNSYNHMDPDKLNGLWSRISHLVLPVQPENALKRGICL

[10] = target: Alpha-bungarotoxin (Bungarus multicinctus) (UniProt P60615); test: alpha-bungarotoxin binders on microarray, profiling panel, artefact control for SMM control protein annotation, biochemical, small-molecule microarray, Alexa647 label, 635/667 nm fluorescence (AID 1117); conditions: alpha-BTX-A647 binding fluorescence, higher = more signal
Alpha-bungarotoxin (Bungarus multicinctus), sequence (P60615 whole entry, looked up): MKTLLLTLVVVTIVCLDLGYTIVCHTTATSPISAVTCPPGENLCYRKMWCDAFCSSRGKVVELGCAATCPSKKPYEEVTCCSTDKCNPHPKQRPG

SMILES	composite z-score [1]	z-score [2]	composite z-score [3]	composite z-score [4]	composite z-score [5]	composite z-score [6]	composite z-score [7]	composite z-score [8]	composite z-score [9]	composite z-score [10]
[N-]=[N+]=NCc1ccccc1C[C@]1(C(N)=O)COC(c2ccc(OCCCO)cc2)=N1	0.202	-0.17	-0.993	2.01	1.2	-0.0286	-0.0441	-0.169	2.59	1.58
CCOC(=O)C[C@H]1[C@H](OC(=O)c2ccc(C(=O)c3ccccc3)cc2)[C@@H](NC(=O)c2ccc3ccccc3n2)c2cc(OCCCO)ccc2N1C(=O)c1ccccc1	0.997	-1.63	-0.538	1.47	0.202	0.0079	0.308	0.217	0.164	1.05
NC(=O)NCC#Cc1ccc2c(c1)[C@]1(C(=O)N2)[C@H](C(N)=O)[C@H]2C(=O)O[C@H](c3ccccc3)[C@H](c3ccccc3)N2[C@@H]1c1ccc(O)cc1	0.502	0.408	-1.13	0.721	0.562	0.726	0.42	2.39	3.44	2.12
C=C(CCCC)/C(=C/C[C@H](OC(=O)c1ccncc1)c1ccccc1OCCO)c1cnc2ccccc2c1	1.13	-2.82	0.274	0.154	-0.666	-0.096	-0.0977	-0.0428	0.634	0.527
CC(C)N1C(=O)[C@@]2(Cc3ccccc31)c1ccccc1C(=O)N(Cc1ccccc1Cl)[C@H]2c1ccc(CO)cc1	-0.469	-0.791	-0.893	-0.493	-0.805	-0.105	-0.262	-0.179	-1.05	-0.216
COC(=O)[C@@]1(Cc2ccc(OC)cc2)[C@H]2c3cc(C(=O)N(C)C)n(C)c3C[C@H]2CN1C(=O)c1ccccc1	1.45	-2.62	-0.239	2.01	0.749	0.0337	0.527	2.11	1.15	0.696
[N-]=[N+]=Nc1ccccc1[C@H]1OC(c2ccc(OCCCO)cc2)=N[C@@]1(CCS(=O)(=O)c1ccccc1)C(=O)NCC(O)CO (stereo not given in full)	1.46	-0.604	-0.671	1.15	0.211	0.027	0.0611	-0.62	1.93	1.21
CN(C)C(=O)[C@@]1(CCS(=O)(=O)c2ccccc2)COC(c2ccc(OCCCO)cc2)=N1	1.31	-2.25	0.149	0.614	-0.429	-0.154	0.414	-0.288	2.75	0.301
O=C1O[C@H](c2ccccc2)[C@H](c2ccccc2)N2[C@H]1[C@@H](C(=O)N1CCCCCCC1)[C@]1(C(=O)Nc3ccc(C#CCCO)cc31)[C@H]2c1ccccc1OCCO	1.62	-1.53	1.91	3.03	1.73	1.69	3.01	2.38	5.84	4.84
C=C[C@H](OC)[C@@H](OC(=O)Nc1ccc(OC)cc1)c1ccc(O)c(F)c1	0.625	-0.276	-0.644	-1.25	-1.39	-0.28	0.0952	-0.478	1.14	-1.56
COCCOC(=O)N1C(=O)[C@@]2(c3cc(C#CCC(C(=O)OC)C(=O)OC)ccc31)[C@H](C(=O)N1CCN(c3ncccn3)CC1)[C@H]1C(=O)O[C@H](c3ccccc3)[C@H](c3ccccc3)N1[C@@H]2c1ccccc1OCCO	1.38	-1.94	1.16	0.875	-0.487	-0.0403	-0.17	-0.141	0.351	1.29
CC1CC/C=C\[C@H]2OC34C=CCN(C(C)(C)C)C(=O)[C@H]3N(C(C)CO)C(=O)[C@@H]4C2C(=O)O1 (stereo not given in full)	-0.864	-1.4	-0.442	-1.19	-1.23	-0.124	-0.0011	-0.219	-0.23	-0.942
CCOC(=O)C[C@H]1[C@H](OC(=O)c2ccc(-c3ccccc3)cc2)[C@@H](NC(=O)Cc2ccc(OC)cc2)c2cc(OCCCO)ccc2N1C(=O)c1ccccc1	0.269	-0.898	-0.458	0.211	0.0935	-0.0643	-0.17	-0.306	0.294	0.582
C=C(CCCC)/C(=C/C[C@H](OC(C)=O)c1ccccc1OCCO)c1cc(C(=O)OC)ccc1OC	0.0187	-2.06	-0.264	-0.621	-0.803	-0.12	0.0048	-0.0184	0.233	0.439
COCCOC(=O)N1C(=O)[C@@]2(c3cc(C#CCNC(N)=O)ccc31)[C@H](C(=O)N1CCN(c3ncccn3)CC1)[C@H]1C(=O)O[C@H](c3ccccc3)[C@H](c3ccccc3)N1[C@@H]2c1ccc(OCCO)cc1	1.01	-0.801	0.188	0.392	0.0615	0.0031	-0.315	0.196	0.0481	1.82
COc1cc2c(cc1OC)CN(C(=O)[C@H]1[C@@H]3C(=O)O[C@@H](c4ccccc4)[C@@H](c4ccccc4)N3[C@@H](c3ccc(O)cc3)[C@]13C(=O)Nc1ccccc13)CC2	1.46	-2.54	0.0835	0.92	0.427	-0.166	-0.0289	0.386	1.01	1.43
CCCC[C@H]1OB(O)C[C@H]2C1=C(COC)C[C@H]1C(=O)N(C)C(=O)[C@H]12	0.343	-0.918	0.358	0.223	-0.596	-0.152	-0.0626	-0.0496	-0.321	1.16
